# Inconclusive results are not listed. A number with no mark means an inactive call. Activity calls are given as the source filed them. Calls come from the whole dose curve; as a rule, active = well fitted inhibition curve with a large enough effect; inconclusive = small, poorly fitted or top-dose-only effect; inactive = flat fitted curve, though single readings scatter. *1 amine or outer side, *2 acyl side, *3 side chain or, on linkers, in order; H or OH if unused. Where a SMILES comes first, the peptide text is derived from it. [ ]: non-standard residue; d: D form. X4 = CC(C)=CCc1cc(C(O)C(N[*:1])C(=O)[*:2])ccc1O
# Test system: HEK293
# Assay: Cytotoxic Profiling of Annotated Libraries Using Quantitative High-Throughput Screening (AID 1296008); note: nearly all actives have a fitted effect of over 60% in size
# Conditions: Five cell lines viability, CellTiter-Glo ATP luminescence, 48-72 h; max response: hits give low values
# In short: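 Cytotoxicity was measured as CellTiter-Glo ATP luminescence, read after 10 min at room temperature. Compound treatment of the cells lasted 48 or 72 hr at 37 degrees Celsius in a qHTS format.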
# % is set by controls: 0 for no effect and ±100 for the full control effect; potency is the fitted concentration of half-maximal effect.
Compound,max response,Potency,outcome
CN=C(N)NCCCCC/C=C(/C)CC(C)C1OC(=O)C(C)C(O)/C=C/C(C)C(O)CC(O)C(C)C(O)CCC(C)C(O)CC2(O)OC(CC(OC(=O)CC(=O)O)CC(O)CC(O)C(C)C(O)/C(C)=C/CCC1C)CC(O)C2O (centres undefined),-1.07%,,
CO[C@H]1C[C@@H]2CC[C@@H](C)[C@@](O)(O2)C(=O)C(=O)N2CCCC[C@H]2C(=O)O[C@H]([C@H](C)C[C@H]2CC[C@@H](OP(C)(C)=O)[C@H](OC)C2)CC(=O)[C@H](C)/C=C(\C)[C@@H](O)[C@@H](OC)C(=O)[C@H](C)C[C@H](C)/C=C/C=C/C=C/1C,,6.4 nM (active),
COc1ccc(C[C@H](N)C(=O)N[C@@H]2[C@H](O)[C@H](n3cnc4c(N(C)C)ncnc43)O[C@@H]2CO)cc1,,1160 nM (active),
N#Cc1ccc(-c2cnc3[nH]cc(NC(=O)c4cccnc4)c3c2)cc1,,8200 nM (active),
CCCC(=O)O[C@@H]1[C@@H]2[C@@H](OC(C)=O)[C@]3(C)C(=O)[C@H]4[C@@H](OC(C)=O)C(C)(C)C[C@H]4[C@]3(C)C(=O)[C@@]2(OC(C)=O)C[C@@H]1C,3.97%,,
COC1=CC(=O)CC(C)C12Oc1cc(OC)cc(O)c1C2=O (centres undefined),0.0359%,,
C[C@H]1C(=O)N2c3ccccc3[C@@]3(O)C[C@@H]4C(=O)N[C@](C)(c5nc6ccccc6c(=O)n54)N1[C@@H]23,-0.775%,,
O=C(/C=C\n1cnc(-c2cc(C(F)(F)F)cc(C(F)(F)F)c2)n1)N1CC(F)(F)C1,,1300 nM (active),
CC1(C)CCC[C@@]2(C)C1[C@H](OC(=O)/C=C/C=C/C(=O)O)C=C1COC(=O)[C@@]12O (some centres undefined),-4.94%,,
CC1(C)C2CC(OC3OC(COC4OCC(O)(CO)C4O)C(O)C(O)C3O)C1(C)CC2O (centres undefined),-3.81%,,
C=C1C(O)CC2C(C(=O)O)=COC(O[C@@H]3O[C@H](COC(=O)/C=C/c4ccc(O)cc4)[C@@H](O)[C@H](O)[C@H]3O)C12 (some centres undefined),,,inactive
CCC(C)C(=O)OC1CC(O)C23C4OCC5(C(O)CC2C1(C)C(O)O4)C3C(=O)C(O)C1(C)C(O)(c2ccoc2)CC2OC251 (centres undefined),,1720 nM (active),
Cc1cccc(C)c1OCc1cc(C(=O)N2CCC(c3ccncc3)CC2)no1,,6510 nM (active),
Cn1nnc(-c2ccc(-c3ccc(N4C[C@H](COP(=O)(O)O)OC4=O)cc3F)cn2)n1,,580 nM (active),
O=c1[nH]ccc2cc(OC3CCNCC3)ccc12,-16.8%,,
CCCCNc1ncc2c(-c3ccc(F)cc3)nn(CC3CCC(N)CC3)c2n1 (centres undefined),-110%,,
Nc1nc(Nc2ccc(S(N)(=O)=O)cc2)n(C(=S)Nc2c(F)cccc2F)n1,,8200 nM (active),
COC(=O)c1cc(OC)cc(OC)c1C(=O)c1c(OC)cc2c(c1O)C1CCCC(C)(O2)O1 (centres undefined),-5.64%,,
COc1ccc(C(=O)C2CCN(CC(=O)N(Cc3nc4c(c(=O)[nH]3)COCC4)CC3CC3)CC2)cc1,-4.04%,,
C[C@@H]1N[C@H]2N(C1=O)c1ccccc1[C@@]2(O)C[C@@H]1C(=O)N[C@@H](C)c2nc3ccccc3c(=O)n21,-21.5%,,

Compound,max response,Potency,outcome
C[C@@H]1COCCN1c1cc(C2(S(C)(=O)=O)CC2)nc(-c2cccc3[nH]ccc23)n1,,1460 nM (active),
CC(=O)N1CCN(C(=O)Cc2ccc(Nc3ncc(F)c(Nc4ccc(C(=O)Nc5ccccc5Cl)cc4)n3)cc2)CC1,,6510 nM (active),
C=CC(C)(C)c1[nH]c2cc3c(cc2c1CC1NC(=O)C2CCCN2C1=O)C=CC(C)(C)O3 (centres undefined),,,inactive
CC1=CC(=O)[C@]2(O[C@@H]3O[C@@H](C)[C@H](O)[C@@H](O)[C@H]3OC(=O)/C=C/c3ccccc3)C=CO[C@@H](O[C@@H]3O[C@H](CO)[C@@H](O)[C@H](O)[C@H]3O)[C@H]12,-1.41%,,
CC(=O)O[C@H]1CC[C@@]2(C)C(CC[C@@H](C)[C@]23Cc2c(O)cc4c(c2O3)CN([C@@H](CCC(=O)O)C(=O)O)C4=O)C1(C)C (some centres undefined),-7.36%,,
CC(=O)NC[C@H]1CN(c2ccc(N3CCN(C(=O)CO)CC3)c(F)c2)C(=O)O1,,13000 nM (active),
C[C@@H]1CCN(C(=O)N2CCCC2)C[C@@H]1N(C)c1ncnc2[nH]ccc12,-16.9%,,
COc1c2cc(c(O)c1OC)-c1cc(ccc1O)CCC(O)CCCC2 (centres undefined),1.1%,,
CC(=O)O[C@@H]1[C@H](O)[C@@H](O[C@@H]2O[C@@H](C)[C@H](O[C@@H]3OC[C@@H](O)[C@H](O[C@@H]4OC[C@@H](O)[C@H](O)[C@H]4O)[C@H]3O)[C@@H](O[C@@H]3O[C@H](CO)[C@@H](O)[C@H](O)[C@H]3O)[C@H]2O)[C@H](OC(=O)[C@]23CCC(C)(C)C[C@H]2C2=CCC4[C@@]5(C)CC[C@H](O[C@@H]6O[C@H](C(=O)O)[C@@H](O)[C@H](O[C@@H]7OC[C@@H](O)[C@H](O)[C@H]7O)[C@H]6O[C@@H]6O[C@H](CO)[C@H](O)[C@H](O)[C@H]6O)[C@@](C)(C=O)C5CC[C@@]4(C)[C@]2(C)CC3)O[C@@H]1C (some centres undefined),-5.31%,,
COC(=O)CC(C)(O)CC(=O)OCc1ccc(O[C@@H]2O[C@H](CO)[C@@H](O)[C@H](O)[C@H]2O)cc1 (some centres undefined),,,inactive
O=C(O)/C=C/c1ccc(-c2ccc(O)c(C34CC5CC(CC(C5)C3)C4)c2)cc1,,731 nM (active),
CN1c2ccccc2C(=O)N2CCC3c4ccccc4NC3C21 (centres undefined),,2550 nM (active),
CC(C)=CCc1cc(C(O)C2NC(=O)CNC(=O)C(Cc3c[nH]c4ccccc34)NC(=O)C3CCCN3C(=O)CNC(=O)C(C(C)C)NC(=O)CNC2=O)ccc1O (centres undefined) (cyclo(G[X4]GVGPW); configuration not given here),-8.38%,,
C#CC[C@H](c1nc2cc(Cl)ccc2c(=O)n1Nc1ccccc1)N(CCCN)C(=O)c1cccc(Cl)c1F,,1460 nM (active),
CC1=CC(=O)CC(C)(C)C1CCC(C)O[C@@H]1O[C@H](CO[C@@H]2OC[C@@H](O)[C@H](O)[C@H]2O)[C@@H](O)[C@H](O)[C@H]1O (some centres undefined),-8.79%,,
C=C[C@H]1[C@H](O[C@@H]2O[C@H](CO)[C@@H](O)[C@H](O)[C@H]2O)OC=C(C(=O)OC)[C@H]1CCOC(=O)c1cc(O)c(O)c(O)c1,0.889%,,
CCC(C)/C=C(C)/C=C/c1cc2c(cn1)C(=O)C(C)(OC(C)=O)C(O)=C2Cl (centres undefined),-0.415%,,
Cc1nc(Nc2n[nH]c3c2CN(C(=O)NC(CN(C)C)c2ccccc2)C3(C)C)c2sccc2n1 (centres undefined),,14.6 nM (active),
CC(C)[N+]1(C)C2CCC1CC(OC(=O)C(CO)c1ccccc1)C2 (centres undefined),-4.72%,,

# — PubChem BioAssay (NCATS)
